Results on one sequence are retold here after PMC7862700, “An all-to-all approach to the identification of sequence-specific readers for epigenetic DNA modifications on cytosine”.

Common to all, as to assay: DAPPL (digital affinity profiling via proximity ligation, sequencing); 10 mM Tris-HCl pH 7.5, 50 mM NaCl, 1 mM DTT, 4% glycerol, room temperature, 30 min; GST-TFs on glutathione beads, 16-mer random dsDNA library, 0.1% formaldehyde crosslink after washing; high values mean tight binding
The target in one experiment is T1, ELK1 (Homo sapiens, UniProt P19419 1-428).
T1 sequence: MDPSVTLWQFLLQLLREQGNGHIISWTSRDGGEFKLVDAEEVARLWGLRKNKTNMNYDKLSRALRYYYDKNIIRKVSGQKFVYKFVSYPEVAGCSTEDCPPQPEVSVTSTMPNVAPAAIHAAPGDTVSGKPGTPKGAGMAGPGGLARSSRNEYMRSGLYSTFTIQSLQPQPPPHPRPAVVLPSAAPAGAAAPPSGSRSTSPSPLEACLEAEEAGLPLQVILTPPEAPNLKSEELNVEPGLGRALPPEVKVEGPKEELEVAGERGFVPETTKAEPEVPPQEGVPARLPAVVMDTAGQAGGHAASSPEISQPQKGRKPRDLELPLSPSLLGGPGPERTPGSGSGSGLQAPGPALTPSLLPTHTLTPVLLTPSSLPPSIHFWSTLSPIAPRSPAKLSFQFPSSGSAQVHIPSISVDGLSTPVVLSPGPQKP
The following applies: protein: recombinant; tags: N-terminal GST; dsDNA, one strand shown. The essentials: (§1)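 A tag-only sample was pooled with DNA-barcoded human transcription factors that had been expressed in yeast as GST fusions and captured on glutathione beads. The pools were incubated for 30 min at room temperature with 200 nmole of a random double-stranded 16-mer DNA library in Tris/NaCl/DTT/glycerol buffer, then washed, crosslinked with 0.1% formaldehyde, proximity-ligated (BsaI/T4 ligase, 1 h, 37 °C), PCR-amplified and sequenced on an Illumina NextSeq500. Binding signal is each hexamer's read frequency for a factor divided by its frequency for the tag-only sample.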

For a further experiment, the target named is T2, GABPA (Homo sapiens, UniProt Q06546 1-454).
T2 sequence: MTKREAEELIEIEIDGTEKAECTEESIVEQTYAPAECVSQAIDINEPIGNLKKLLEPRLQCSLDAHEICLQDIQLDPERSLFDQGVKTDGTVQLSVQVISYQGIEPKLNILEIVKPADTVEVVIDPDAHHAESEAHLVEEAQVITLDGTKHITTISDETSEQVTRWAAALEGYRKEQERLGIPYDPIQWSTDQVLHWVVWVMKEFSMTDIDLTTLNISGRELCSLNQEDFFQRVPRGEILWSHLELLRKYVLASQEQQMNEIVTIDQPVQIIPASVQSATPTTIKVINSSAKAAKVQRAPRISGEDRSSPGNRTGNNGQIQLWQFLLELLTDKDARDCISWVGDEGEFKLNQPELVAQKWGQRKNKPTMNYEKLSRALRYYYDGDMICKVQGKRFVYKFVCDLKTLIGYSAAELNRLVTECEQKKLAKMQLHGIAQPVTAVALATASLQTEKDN
The following applies: protein: recombinant; tags: N-terminal GST; dsDNA, one strand shown. The essentials:
as §1

A further experiment deals with ELF1 (Homo sapiens, UniProt P32519 1-619). The note with it: protein: recombinant; tags: N-terminal GST; dsDNA, one strand shown. The essentials: as §1
Sequence of ELF1 (P32519 whole entry): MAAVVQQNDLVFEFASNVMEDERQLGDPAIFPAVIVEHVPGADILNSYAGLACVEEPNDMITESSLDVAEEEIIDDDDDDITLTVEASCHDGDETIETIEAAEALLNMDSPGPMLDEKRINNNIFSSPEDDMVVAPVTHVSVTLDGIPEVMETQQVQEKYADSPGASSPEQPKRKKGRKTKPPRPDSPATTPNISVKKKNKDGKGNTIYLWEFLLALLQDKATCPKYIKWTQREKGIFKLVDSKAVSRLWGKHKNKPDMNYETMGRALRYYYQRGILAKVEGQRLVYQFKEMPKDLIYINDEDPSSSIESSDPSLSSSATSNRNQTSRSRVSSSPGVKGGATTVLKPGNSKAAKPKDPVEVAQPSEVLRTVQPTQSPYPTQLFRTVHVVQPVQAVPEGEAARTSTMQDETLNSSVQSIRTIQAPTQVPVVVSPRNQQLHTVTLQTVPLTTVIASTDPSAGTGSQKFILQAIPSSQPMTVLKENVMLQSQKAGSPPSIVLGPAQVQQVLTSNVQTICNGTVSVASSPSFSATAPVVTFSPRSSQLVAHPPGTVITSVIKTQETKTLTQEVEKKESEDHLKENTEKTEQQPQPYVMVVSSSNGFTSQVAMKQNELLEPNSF
Another experiment addresses T3, ELK3 (Homo sapiens, UniProt P41970 1-407).
T3 sequence: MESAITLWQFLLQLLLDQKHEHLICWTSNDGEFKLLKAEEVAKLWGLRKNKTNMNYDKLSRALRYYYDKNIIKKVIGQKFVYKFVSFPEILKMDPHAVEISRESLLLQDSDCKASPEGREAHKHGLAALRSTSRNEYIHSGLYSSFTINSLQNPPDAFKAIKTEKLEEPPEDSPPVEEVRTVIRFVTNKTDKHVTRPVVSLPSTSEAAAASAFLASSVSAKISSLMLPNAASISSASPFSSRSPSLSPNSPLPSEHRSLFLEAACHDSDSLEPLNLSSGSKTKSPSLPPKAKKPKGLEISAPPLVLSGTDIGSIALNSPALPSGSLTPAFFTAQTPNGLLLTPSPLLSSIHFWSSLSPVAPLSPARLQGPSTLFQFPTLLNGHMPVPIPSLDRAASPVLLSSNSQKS
The note with it: protein: recombinant; tags: N-terminal GST; dsDNA, one strand shown. An outline of the steps:
as §1

For another experiment, the target named is HSF1 (Homo sapiens, UniProt Q00613 1-529). The following applies: protein: recombinant; tags: N-terminal GST; chain copies: 3; dsDNA, one strand shown. An outline of the steps: as §1
Sequence of HSF1 (Q00613 whole entry): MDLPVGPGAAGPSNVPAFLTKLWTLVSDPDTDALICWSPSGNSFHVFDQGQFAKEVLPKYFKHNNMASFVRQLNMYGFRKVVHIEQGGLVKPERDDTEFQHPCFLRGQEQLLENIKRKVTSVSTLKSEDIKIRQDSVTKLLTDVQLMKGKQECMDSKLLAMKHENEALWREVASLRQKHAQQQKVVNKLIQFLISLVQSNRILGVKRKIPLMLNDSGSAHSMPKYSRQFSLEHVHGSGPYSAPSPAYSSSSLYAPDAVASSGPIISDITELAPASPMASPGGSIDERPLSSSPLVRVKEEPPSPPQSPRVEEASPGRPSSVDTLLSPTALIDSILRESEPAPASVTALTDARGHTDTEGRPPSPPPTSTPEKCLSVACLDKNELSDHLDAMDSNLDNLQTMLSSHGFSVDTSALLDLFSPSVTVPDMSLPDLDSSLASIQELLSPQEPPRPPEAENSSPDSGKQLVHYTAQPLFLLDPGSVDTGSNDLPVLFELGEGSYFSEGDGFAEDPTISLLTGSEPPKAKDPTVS
In another experiment the target is T4, SPIC (Homo sapiens, UniProt Q8N5J4 1-248).
T4 sequence: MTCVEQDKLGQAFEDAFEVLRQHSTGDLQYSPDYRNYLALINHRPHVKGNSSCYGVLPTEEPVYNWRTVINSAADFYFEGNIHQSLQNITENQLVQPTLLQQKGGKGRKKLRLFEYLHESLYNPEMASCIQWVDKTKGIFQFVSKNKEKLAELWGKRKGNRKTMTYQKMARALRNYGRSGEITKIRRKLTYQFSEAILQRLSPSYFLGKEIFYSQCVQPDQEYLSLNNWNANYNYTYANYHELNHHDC
The following applies: protein: recombinant; tags: N-terminal GST; dsDNA, one strand shown. The essentials:
as §1

The target in the next experiment is T5, ELK4 (Homo sapiens, UniProt P28324-2 1-405).
T5 sequence: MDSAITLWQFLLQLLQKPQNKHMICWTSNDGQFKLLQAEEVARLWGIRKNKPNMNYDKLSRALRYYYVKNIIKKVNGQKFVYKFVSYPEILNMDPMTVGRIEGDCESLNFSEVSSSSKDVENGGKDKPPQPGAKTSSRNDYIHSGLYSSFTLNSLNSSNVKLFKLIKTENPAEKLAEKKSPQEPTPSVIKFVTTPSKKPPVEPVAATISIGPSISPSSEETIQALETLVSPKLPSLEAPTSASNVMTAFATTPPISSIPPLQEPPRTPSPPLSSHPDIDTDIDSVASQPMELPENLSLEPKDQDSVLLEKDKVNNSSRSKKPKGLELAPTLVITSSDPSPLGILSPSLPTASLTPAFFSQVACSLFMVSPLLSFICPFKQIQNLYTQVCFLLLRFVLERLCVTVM
The following applies: protein: recombinant; tags: N-terminal GST; dsDNA, one strand shown. An outline of the steps: as §1

A further experiment addresses T6, ETV2 (Homo sapiens, UniProt O00321 1-342).
T6 sequence: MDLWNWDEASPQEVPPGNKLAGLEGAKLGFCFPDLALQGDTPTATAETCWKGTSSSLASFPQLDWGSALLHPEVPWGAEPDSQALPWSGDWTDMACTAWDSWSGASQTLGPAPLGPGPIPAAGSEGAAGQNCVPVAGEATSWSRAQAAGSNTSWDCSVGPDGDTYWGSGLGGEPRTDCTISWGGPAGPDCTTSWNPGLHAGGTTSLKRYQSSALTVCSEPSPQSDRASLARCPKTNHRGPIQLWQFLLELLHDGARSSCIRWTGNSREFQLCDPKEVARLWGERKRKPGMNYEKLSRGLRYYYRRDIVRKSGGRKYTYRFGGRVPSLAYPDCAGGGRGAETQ
The note with it: protein: recombinant; tags: N-terminal GST; dsDNA, one strand shown. The essentials:
as §1

For another experiment, the target named is CRX (Homo sapiens, UniProt O43186 1-299). The note with it: protein: recombinant; tags: N-terminal GST; dsDNA, one strand shown. An outline of the steps: as §1
Sequence of CRX (O43186 whole entry): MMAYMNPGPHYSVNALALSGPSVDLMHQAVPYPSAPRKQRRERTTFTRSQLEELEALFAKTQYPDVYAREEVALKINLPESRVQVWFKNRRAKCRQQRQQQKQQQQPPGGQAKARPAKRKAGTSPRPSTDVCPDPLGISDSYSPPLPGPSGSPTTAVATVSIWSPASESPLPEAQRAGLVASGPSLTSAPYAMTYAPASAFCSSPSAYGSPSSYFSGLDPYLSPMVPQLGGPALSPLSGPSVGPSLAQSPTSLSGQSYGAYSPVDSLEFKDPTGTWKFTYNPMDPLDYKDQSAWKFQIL
A further experiment deals with T7, ERF (Homo sapiens, UniProt P50548 1-548).
T7 sequence: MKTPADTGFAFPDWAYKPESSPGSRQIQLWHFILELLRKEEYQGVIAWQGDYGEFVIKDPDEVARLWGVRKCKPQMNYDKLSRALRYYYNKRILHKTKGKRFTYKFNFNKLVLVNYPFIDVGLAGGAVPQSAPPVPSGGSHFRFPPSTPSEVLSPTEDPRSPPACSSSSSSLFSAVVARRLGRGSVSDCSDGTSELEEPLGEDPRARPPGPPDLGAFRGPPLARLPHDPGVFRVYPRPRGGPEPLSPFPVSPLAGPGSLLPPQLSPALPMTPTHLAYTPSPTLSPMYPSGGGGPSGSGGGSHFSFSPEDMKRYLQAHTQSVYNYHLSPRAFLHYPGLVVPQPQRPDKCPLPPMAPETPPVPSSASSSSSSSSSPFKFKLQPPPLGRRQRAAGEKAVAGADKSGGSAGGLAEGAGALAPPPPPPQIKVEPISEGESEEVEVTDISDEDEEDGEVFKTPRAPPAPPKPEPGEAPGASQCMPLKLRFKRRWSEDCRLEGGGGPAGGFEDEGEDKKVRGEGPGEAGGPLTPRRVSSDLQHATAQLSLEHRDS
The note with it: protein: recombinant; tags: N-terminal GST; dsDNA, one strand shown. An outline of the steps: as §1

The target in a further experiment is T8, SPDEF (Homo sapiens, UniProt O95238 1-335).
T8 sequence: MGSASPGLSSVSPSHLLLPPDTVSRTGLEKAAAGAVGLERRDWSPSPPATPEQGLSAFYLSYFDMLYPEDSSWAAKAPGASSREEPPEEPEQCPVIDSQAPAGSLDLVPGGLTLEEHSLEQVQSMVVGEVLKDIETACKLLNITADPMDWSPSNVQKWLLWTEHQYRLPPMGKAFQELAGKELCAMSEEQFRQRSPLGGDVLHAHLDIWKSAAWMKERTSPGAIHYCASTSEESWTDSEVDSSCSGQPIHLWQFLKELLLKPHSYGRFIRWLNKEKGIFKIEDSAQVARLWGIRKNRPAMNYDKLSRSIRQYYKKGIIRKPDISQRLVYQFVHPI
The note with it: protein: recombinant; tags: N-terminal GST; dsDNA, one strand shown. An outline of the steps: as §1

In another experiment the target is T9, ETV7 (Homo sapiens, UniProt Q9Y603 1-341).
T9 sequence: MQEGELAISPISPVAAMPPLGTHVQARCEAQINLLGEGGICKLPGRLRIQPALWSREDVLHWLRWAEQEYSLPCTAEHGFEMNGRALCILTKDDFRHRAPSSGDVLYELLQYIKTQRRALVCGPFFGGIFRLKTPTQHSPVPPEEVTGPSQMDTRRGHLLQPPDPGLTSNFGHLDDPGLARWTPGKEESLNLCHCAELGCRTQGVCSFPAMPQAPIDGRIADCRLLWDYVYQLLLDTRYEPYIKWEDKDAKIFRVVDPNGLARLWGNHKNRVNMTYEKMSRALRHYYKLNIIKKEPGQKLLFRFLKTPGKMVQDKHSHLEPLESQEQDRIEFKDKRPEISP
The note with it: protein: recombinant; tags: N-terminal GST; dsDNA, one strand shown. An outline of the steps: as §1

The next experiment concerns the target T10, ETV3 (Homo sapiens, UniProt P41162-2 1-143).
T10 sequence: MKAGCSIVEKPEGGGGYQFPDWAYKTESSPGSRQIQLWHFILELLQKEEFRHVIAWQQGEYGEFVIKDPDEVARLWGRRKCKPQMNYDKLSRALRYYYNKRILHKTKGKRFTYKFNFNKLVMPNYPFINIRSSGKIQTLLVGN
The note with it: protein: recombinant; tags: N-terminal GST; dsDNA, one strand shown. The essentials:
as §1

Regarding CGCGAA, the binding signal was 1.04 fold enrichment (6-mer frequency, TF over GST control) with ELK1; 1.01 fold enrichment (6-mer frequency, TF over GST control) with GABPA; 1.03 fold enrichment (6-mer frequency, TF over GST control) with ELF1; 1.05 fold enrichment (6-mer frequency, TF over GST control) with ELK3; 1.76 fold enrichment (6-mer frequency, TF over GST control) with HSF1; 1.02 fold enrichment (6-mer frequency, TF over GST control) with SPIC. The binding signal is 1.08 fold enrichment (6-mer frequency, TF over GST control) with ELK4; 1.11 fold enrichment (6-mer frequency, TF over GST control) with ETV2; 1.05 fold enrichment (6-mer frequency, TF over GST control) with CRX; 1.01 fold enrichment (6-mer frequency, TF over GST control) in the experiment with ERF; 1.01 fold enrichment (6-mer frequency, TF over GST control) with SPDEF; 1.1 fold enrichment (6-mer frequency, TF over GST control) with ETV7. Also, the binding signal with ETV3 was 1.01 fold enrichment (6-mer frequency, TF over GST control).
